# Results: PubChem BioAssay (Tox21)
# Values without a mark were called inactive. Calls follow the shape of the full dose curve.
# Target: Gonadotropin-releasing hormone receptor (Homo sapiens) (UniProt P30968)
# Experiment: Human gonadotropin-releasing hormone receptor (GnRHR) small molecule agonists, calcium flux assay in GnRHR-HEK293 cells (AID 1920063); also: nearly all actives have a fitted effect of over 35% in size
# Conditions: calcium flux fluorescence, agonist mode; series mostly up to 57.6 µM; activity change: at the top concentration
# In short: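 Tox21-format agonist screen using human GnRHR-expressing HEK293 cells and a fluorescent calcium dye; kinetic 3-min fluorescence reading after compound addition, 15-point concentration series run in triplicate.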
# % is scaled to controls: 0 for no effect and ±100 for the full control effect.
# Sequence of Gonadotropin-releasing hormone receptor (Homo sapiens) (P30968 whole entry, looked up): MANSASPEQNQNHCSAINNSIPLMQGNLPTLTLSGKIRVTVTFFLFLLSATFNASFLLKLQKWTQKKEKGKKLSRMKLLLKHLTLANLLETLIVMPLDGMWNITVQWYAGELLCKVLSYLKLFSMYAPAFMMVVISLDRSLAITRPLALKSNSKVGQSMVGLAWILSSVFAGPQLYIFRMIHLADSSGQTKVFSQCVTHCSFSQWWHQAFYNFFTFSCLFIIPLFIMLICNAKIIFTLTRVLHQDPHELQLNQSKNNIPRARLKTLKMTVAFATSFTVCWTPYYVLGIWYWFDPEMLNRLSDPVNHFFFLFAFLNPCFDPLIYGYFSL
row,Structure (SMILES),activity change
1,CCCCCCCCP(=O)(O)O,-0.196%
2,c1ccc2c(c1)CCNC2,0.257%
3,C[C@]12Cc3nonc3C[C@@H]1CC[C@@H]1[C@@H]2CC[C@@]2(C)[C@H]1CC[C@]2(C)O,"15% [at 26.4 µM, stronger effect = higher value]"
4,Nc1cc(Cl)ccc1Cl,-1.4%
5,Clc1cccc(N2CCNCC2)c1,"2.3% [at 26.4 µM, stronger effect = higher value]"
6,N#Cc1c(Cl)cccc1Cl,-0.225%
7,COc1ccc(CN2CCNCC2)c(OC)c1OC,"0.0419% [at 26.4 µM, stronger effect = higher value]"
8,CC(Cc1ccccc1)N(C)Cc1ccco1 (stereo not given),"6.31% [at 26.4 µM, stronger effect = higher value]"
9,ClCC(Cl)Cl,0.918%
10,CC[C@@H](CO)NC(=O)[C@@H]1C=C2c3cccc4c3c(cn4C)C[C@H]2N(C)C1,"6.05% [at 26.4 µM, stronger effect = higher value]"
11,CC1NCCOC1c1ccccc1 (stereo not given),"0.165% [at 26.4 µM, stronger effect = higher value]"
12,O=C(Cc1ccccc1)OCCc1ccccc1,-0.422%
13,O=C(Cl)c1ccc(Cl)cc1,-1.57%
14,COc1ccc(C(=O)N2CCCC2=O)cc1,"-2.01% [at 26.4 µM, stronger effect = higher value]"
15,ClCCCN1CCN(c2cccc(Cl)c2)CC1,"8.23% [at 26.4 µM, stronger effect = higher value]"
16,C=CCC1([C@H](C)CCC)C(=O)NC(=O)NC1=O,0.517%
17,ClC(Cl)=C(Cl)Cl,1.42%
18,CCN(C(C)=O)c1cccc(-c2ccnc3c(C#N)cnn23)c1,"4.24% [at 26.4 µM, stronger effect = higher value]"
19,CCCN1CCC[C@@H]2Cc3[nH]ncc3C[C@H]21,"1.67% [at 26.4 µM, stronger effect = higher value]"
20,CC#Cc1cc(C)nc(Nc2ccccc2)n1,-0.0675%

row,Structure (SMILES),activity change
1,BrCCCCBr,-0.0692%
2,O=c1[nH]oc2c1CCNC2,"-0.435% [at 26.4 µM, stronger effect = higher value]"
3,O=C1OC(CCN2CCCCC2)OC1(c1ccccc1)c1ccccc1 (stereo not given),"8.56% [at 26.4 µM, stronger effect = higher value]"
4,N[C@@H](Cc1ccc(Oc2cc(I)c(O)c(I)c2)c(I)c1)C(=O)O,"1.48% [at 26.4 µM, stronger effect = higher value]"
5,O=S1(=O)OC(c2cc(Br)c(O)c(Br)c2)(c2cc(Br)c(O)c(Br)c2)c2ccccc21,-0.223%
6,[Cl][Sn]([Cl])([Cl])[Cl],-0.479%
7,O=[N+]([O-])c1ccc(CCl)cc1,-0.32%
8,O=C(CCCN1CCC(n2c(=O)[nH]c3ccccc32)CC1)c1ccc(F)cc1,"14.8% [at 26.4 µM, stronger effect = higher value]"
9,COc1cc(CC#N)cc(OC)c1OC,"-0.906% [at 26.4 µM, stronger effect = higher value]"
10,CC(C)NCC(O)c1ccc([N+](=O)[O-])cc1 (stereo not given),"-0.554% [at 26.4 µM, stronger effect = higher value]"
11,CC(C(O)c1ccccc1)N(C)C/C=C/c1ccccc1 (stereo not given),"5.24% [at 26.4 µM, stronger effect = higher value]"
12,CC[C@@H](CO)NC(=O)[C@@H]1C=C2c3cccc4[nH]cc(c34)C[C@H]2N(C)C1,"10.6% [at 26.4 µM, stronger effect = higher value]"
13,CC(Cl)(Cl)Cl,1.17%
14,CCOC(=O)CC(=O)CCl,0.0203%
15,CNC(C)Cc1ccccc1OC (stereo not given),"-1.22% [at 26.4 µM, stronger effect = higher value]"
16,CC(C)NCC(O)c1ccccc1Cl (stereo not given),"15.9% [at 26.4 µM, stronger effect = higher value]"
17,CCN(CC)CCOC(=O)C(C)(c1ccccc1)c1ccccc1,"2.48% [at 26.4 µM, stronger effect = higher value]"
18,ClCc1cccc(Cl)c1,"-0.0982% [at 26.4 µM, stronger effect = higher value]"
19,CC1=C2C[C@H]3[C@@H](CC=C4C[C@@H](O)CC[C@@]43C)[C@@H]2CC[C@]12O[C@@H]1C[C@H](C)CN[C@H]1[C@H]2C,"5.7% [at 26.4 µM, stronger effect = higher value]"
20,CC(C)[C@H](C(=O)OC(C#N)c1cccc(Oc2ccccc2)c1)c1ccc(OC(F)F)cc1 (stereo not given in full),1.37%
